ChEMBL document CHEMBL4513216, “Probing the Open Global Health Chemical Diversity Library for Multistage-Active Starting Points for Next-Generation Antimalarials” (ACS Infect Dis, 2020)
Screen size: about 69,000 compounds; about 8,600 (12%) showed an effect of 50% or more. The list comes from a sample in which strong results are over-represented; it also holds similar structures and randomly drawn compounds.

Tested on: Plasmodium berghei
Assay: Screen against P. berghei liver stage (PbLuc), transformed with Luciferase, at 10uM
Assay type: functional, HepG2
Settings: tested at 10 uM

| Structure (SMILES) | INHIBITION [%] |
| --- | --- |
| O=C1[C@H]2CN(C(=O)[C@H]3CCCO3)C[C@H]2CN1CCN1CCCC1 | 1.34 |
| CCOc1ccc(C(=O)CCC(=O)NCc2cncn2CC)cc1C | -5.59 |
| Cc1cc2nc(C(C)C)cc(NCCc3ccncc3)n2n1 | 34 |
| CN1CCOC(CN(C(=O)CCc2ccco2)c2nccs2)C1 (stereo not drawn) | 43.3 |
| Cc1cccc(CS(=O)(=O)c2nnc(N3CCOCC3)s2)c1 | 0 |
| O=C1COC2(CCN(Cc3cccs3)CC2)CN1c1ccccc1 | 26.8 |
| CC(=O)NCc1nnn2c1CN(c1ncc(C)cn1)CCC2 | 21.3 |
| Fc1cnc(N2CCO[C@H]3CN(CC4CCC4)C[C@H]32)nc1 | 12.2 |
| CCn1cnnc1CNC(=O)N1CCN(C(C)C)CC1 | 21.5 |
| O=C(CCNC(=O)c1ccoc1)Nc1c(F)cccc1F | -16.7 |
| CCNC(=O)CN1CCc2c(Br)ccc(F)c2C1 | -18.3 |
| COC(=O)c1cccn1C1CCN(Cc2nc3ccccc3o2)CC1 | 15.6 |
| COC(=O)C(C)(C)NC(=O)c1cnc(Cc2ccc(F)cc2)s1 | 92.8 |
| O=C(c1cccnc1)N1CCOC(Cc2ccccc2Cl)C1 (stereo not drawn) | 0.55 |
| CNC(=O)CS(=O)(=O)C1CCN(S(=O)(=O)c2ccccc2Cl)CC1 | 25.8 |
| COCCN1CCCC1c1nccnc1Nc1nc(C)cs1 (stereo not drawn) | 16.9 |
| CCN(Cc1cnn(C)c1)C[C@H]1CC[C@@H](Cc2ccc(C)nc2)O1 | 12.9 |
| COc1ccc(S(=O)(=O)N2CCC[C@@H]3CN(C(=O)C4CC4)C[C@@H]32)cc1 | 54 |
| CC(=O)c1ccc(N2CCN(C(=O)c3cc(C(C)C)nn3C)CC2)cc1 | 36.3 |
| Cc1cccnc1CN1CCN(C(=O)c2ccn(C(C)(C)C)c2)CC1 | 45 |
| Cc1cc(N(C)C)nc(C2CCNC2)n1 (stereo not drawn) | 35 |
| Cc1ccc(-c2nc(CN3CCn4c(nnc4C4CC4)C3)co2)c(C)c1 | 54.4 |
| N#Cc1cccc(CN2CCO[C@@H]3CNC[C@@H]32)c1 | 16.9 |
| O=C1[C@H]2CN(c3cnccn3)C[C@H]2CN1CC1CC1 | 51.2 |
| COCCc1noc(CN(C)c2nc(C)nc(C)c2C)n1 | 47.6 |
| Cc1nc(CCNC(=O)NC2CCCc3c2cnn3CCO)cs1 (stereo not drawn) | 26.9 |

| Structure (SMILES) | INHIBITION [%] |
| --- | --- |
| CCOc1ccc(C(=O)Nc2c(C)nc3ccccn3c2=O)cc1 | 56.5 |
| CN(C(=O)c1ccc(Cl)cc1)C1CCN(c2ccccn2)CC1 | 3.73 |
| Cc1cc(-c2cc(-c3cc(CC(=O)O)cs3)nc(N)c2C#N)oc1C | 33.9 |
| CCn1cnnc1C1CCN(C(=O)COCCc2ccccc2)CC1 | 32 |
| CCN(Cc1ccoc1)c1ncc(S(N)(=O)=O)s1 | 20.8 |
| COCCN1CCc2c(c(COc3cccnc3)nn2C)C1 | -4.08 |
| O=C(NCCc1ccccn1)[C@@H]1CC[C@@H]2[C@@H](CCN2Cc2ccoc2)O1 | 59.9 |
| CC(C)NC(=O)Nc1ncc(-c2cccnc2)s1 | -42.9 |
| Cc1nn(C)c2nc(N3CCCCC3c3nccs3)sc12 (stereo not drawn) | 28.7 |
| O=C(Nc1ccc(CC(=O)N2CCSCC2)cc1)NC1CCCC1 | 33.2 |
| CCn1cc(C(=O)Nc2ccccc2C(=O)OC)cn1 | 21.5 |
| Cc1cc(C[C@@H]2CCC[C@H]2NCc2cc(C)c(O)c(C)c2)on1 | 26.7 |
| CCn1cc(CN2CCC(O)(Cn3nc(C)ccc3=O)CC2)cn1 | 6.32 |
| CNC(=O)CN1CCC(NC(=O)Cc2ccc3c(c2)OCCO3)CC1 | -53.2 |
| O=C(Cc1ccc2c(c1)CCC2)NCCNc1ncccn1 | 45.9 |
| Cc1ccc(-n2ncc(C(=O)NCC3CCS(=O)(=O)C3)c2C)cc1 (stereo not drawn) | -24.2 |
| CN1CCCC(c2nc3c([nH]2)CC(C)(C)CNC3=O)C1 (stereo not drawn) | -67.3 |
| Cc1ccc2c(n1)N(Cc1csc(C)n1)CCN(C1CCOC1)C2 (stereo not drawn) | 28.2 |
| CC(Nc1ncnc2sccc12)c1cnn(C)c1 (stereo not drawn) | 38.7 |
| CC(C)(C)CCNc1nccc(-c2c[nH][nH]c2=O)n1 | 57.5 |
| CCCn1ncc(-c2ccnc(NC3CCSC3)n2)c1C (stereo not drawn) | 49.9 |
| Cc1nc(C)n(CC2CCCCN2Cc2nnc(-c3ccco3)o2)n1 (stereo not drawn) | -9.07 |
| O=C(NCc1ccccn1)NCc1ccc(Cl)s1 | 17.5 |
| Cc1ccccc1C(=O)NC[C@@H]1CCN(C(=O)c2cccn2C)C[C@H]1O | 17.4 |
| CO[C@@]1(C)C[C@@H](O)C12CCN(C(=O)CCn1c(C)cccc1=O)CC2 | 46.4 |
| CNc1cncc(C2CCCN2Cc2ccn(C)n2)n1 (stereo not drawn) | 51.5 |

| Structure (SMILES) | INHIBITION [%] |
| --- | --- |
| COc1cc(Br)c(CNC2CCCNC2=O)cc1OC (stereo not drawn) | 36.5 |
| OCC1CCCN1c1cc(NCCc2nccs2)ncn1 (stereo not drawn) | -0.71 |
| Cc1nc(C)n(CC2CCCN(c3ccnc(-c4ccccc4)n3)C2)n1 (stereo not drawn) | 26.6 |
| Cn1ncc2c1C(COCC1CC1)CN(Cc1ccc(F)cc1)C2 (stereo not drawn) | -5.69 |
| Cc1noc(C)c1-c1cncc(C2CCCN2Cc2c[nH]cn2)n1 (stereo not drawn) | 32.8 |
| N#Cc1ncn(Cc2c(F)cccc2Cl)n1 | 64.4 |
| c1cc(CN2CC[C@@H]3[C@@H](CO[C@H]3CN3CCOCC3)C2)cs1 | -20.1 |
| CC(C)Cc1noc(CN2CCN(C(=O)c3ccccc3F)CC2)n1 | -19.4 |
| O=C(Nc1cncc(Br)c1O)c1ccon1 | 83.2 |
| FC1(F)CCN(Cc2cccnc2)CC12CCN(c1ccccn1)C2 (stereo not drawn) | 68.2 |
| COCCO[C@H]1CCN(C(=O)c2ccoc2C)[C@H]1Cc1cnn(C)c1 | 14.1 |
| CC(C)N1CCN(C(=O)c2csc3nc(-c4ccc(Cl)cc4)cn23)CC1 | 37.9 |
| Cc1nc(CNC(=O)CCCc2cccs2)no1 | 35.9 |
| N#CC1COCCN1C(=O)c1ccc2[nH]ccc2c1 (stereo not drawn) | 19.7 |
| Cc1ccccc1NC(=O)N1CCN(C(=O)C2CC2)[C@@H]2CS(=O)(=O)C[C@@H]21 | -5.22 |
| COc1ccc(CN2CC[C@@H]3[C@H]2CCC(=O)N3c2cnn(C)c2)cc1 | 61.9 |
| COC(=O)COn1c(OC)nc2ccccc2c1=O | 52.5 |
| CCc1nccc(CN2CCC(CNC(=O)C3CCC(C)CC3)C2)n1 (stereo not drawn) | 7.43 |
| Cn1nccc1CN1CCOC(c2cccc(-c3cncnc3)n2)C1 (stereo not drawn) | 16.55 |
| CC(C)CNC(=O)N1CCC2(CC1)OC(C(N)=O)Cn1ccnc12 (stereo not drawn) | 39.4 |
| COc1cccc(OC2CN(C(=O)c3c(C)noc3C)C2)c1 | -57.7 |
| COCCNC(=O)c1cc(C)nc(C2CCN(C)CC2)n1 | -22.5 |
| N#Cc1cccc(CN2CCCC2c2ccc[nH]2)c1 (stereo not drawn) | 50.7 |
| Cc1cn[nH]c1C1COCCN1C(=O)c1cc(F)ccc1F (stereo not drawn) | 22.8 |
| COc1ccccc1-c1nccnc1C1CCN(C(C)=O)CC1 | 10 |
| CN(CCc1ccccn1)C(=O)c1cn2c(n1)CNCC2 | 66.5 |

| Structure (SMILES) | INHIBITION [%] |
| --- | --- |
| O=C(CCNCc1cccc(O)c1)N1CCc2sccc2C1 | 81.2 |
| CN(Cc1nnc(C2CC2)o1)C1CCN(CCc2cccs2)C1 (stereo not drawn) | 56.7 |
| c1ccc(CN2CCc3c(COCc4ccncc4)cncc3C2)nc1 | 3.81 |
| Cc1ccc(C(=O)N2Cc3ccccc3C2)cc1N1CCNC1=O | 2.74 |
| Cc1nsc(N2CCCN(C(=O)NCc3cc(C)on3)CC2)n1 | 45 |
| CCCS(=O)(=O)N1CCC(Oc2ccc(C#N)cc2)CC1 | 25.8 |
| Cc1nc[nH]c1CN1CCc2nc3scc(C)c3c(=O)n2CC1 | 26.8 |
| CNS(=O)(=O)c1cccc(CNC(=O)c2cc(C)no2)c1 | -4.16 |
| COc1ccc(C(C)N2CCC(CO)CC2)cc1Cl (stereo not drawn) | 40.6 |
| COc1ccc2c(c1)NC(=O)C2OC(=O)Cc1ccccc1C (stereo not drawn) | 58.5 |
| CCc1ncc2c(n1)CN(C(=O)COC)C2 | -7.35 |
| Fc1ccc(CNCC2OCCc3cn(CC4CC4)nc32)cc1 (stereo not drawn) | 46.6 |
| Cc1ccc(Br)cc1S(=O)(=O)NCCc1nnc[nH]1 | 23.5 |
| c1csc(-c2nc(CN3CCCCC3Cn3cccn3)co2)c1 (stereo not drawn) | 11.5 |
| Cc1ccc(CN2CCn3cc(CN4CCN(C)CC4)nc3C2)cc1 | 72.9 |
| CC(C)C[C@H](N)COc1cccc(F)c1Oc1ccc(Cl)cc1 | 87.9 |
| OCCO[C@H]1C[C@@H](O)C12CCN(Cc1nc(C(F)(F)F)no1)CC2 | -17.8 |
| Cc1nn2c(-c3snnc3C)nnc2s1 | 61.8 |
| Cc1cc(NCC2CCCCC2)n2ncnc2n1 | 9.8 |
| CSc1ccc(CN(CCO)C(=O)CCNC(C)=O)cc1 | 18.4 |
| CCC(C)Nc1ccc(-c2nc(-c3cccc(OC)c3OC)no2)cn1 (stereo not drawn) | 33.9 |
| COc1cc(C(=O)NS(=O)(=O)c2cccc(C#N)c2)ccc1C | 14.4 |
| CCN(CC)S(=O)(=O)N1CCCN(CC2CCCO2)CC1 (stereo not drawn) | 41.7 |
| CC(C)c1nccn1C(C)C(=O)N1CCN(c2cnccn2)CC1 (stereo not drawn) | -6.28 |
| c1cncc(CN2CCn3cc(Cn4cccn4)nc3C2)c1 | 31.7 |
